We go through 28 sequences from the supplement of paper PMC3545927.

The list shows a part of the results. How many sequences the whole screen found active is unknown.

The test addresses furin, P09958. Briefly: furin cleavage Z-score vs untreated control; higher = more cleavage, active = 3.5 or more, inactive = 1 or less, 8 variable residues between constant flanks. Here is the method:
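Multiplexed peptide-cDNA fusion cleavage assay. 8-mer variable peptides flanked by constant Cys-Ala (N-term) and Ala-Gly-Asn-Ala-Ser-Ala-Ser-Ala (C-term) and conjugated to a cDNA oligonucleotide were bead-immobilised via the N-terminus. They were treated with purified furin at a 1:10 enzyme:substrate ratio in 50 mM HEPES pH 7.5, 1 mM CaCl2, 100 mM NaCl for 7.5, 15 or 30 min. Released cDNA was counted by next-generation sequencing, and log counts versus no-furin controls were lowess-adjusted and converted to robust Z-scores.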

Chain of furin, P09958 (P09958 whole entry, the tested form may be a part): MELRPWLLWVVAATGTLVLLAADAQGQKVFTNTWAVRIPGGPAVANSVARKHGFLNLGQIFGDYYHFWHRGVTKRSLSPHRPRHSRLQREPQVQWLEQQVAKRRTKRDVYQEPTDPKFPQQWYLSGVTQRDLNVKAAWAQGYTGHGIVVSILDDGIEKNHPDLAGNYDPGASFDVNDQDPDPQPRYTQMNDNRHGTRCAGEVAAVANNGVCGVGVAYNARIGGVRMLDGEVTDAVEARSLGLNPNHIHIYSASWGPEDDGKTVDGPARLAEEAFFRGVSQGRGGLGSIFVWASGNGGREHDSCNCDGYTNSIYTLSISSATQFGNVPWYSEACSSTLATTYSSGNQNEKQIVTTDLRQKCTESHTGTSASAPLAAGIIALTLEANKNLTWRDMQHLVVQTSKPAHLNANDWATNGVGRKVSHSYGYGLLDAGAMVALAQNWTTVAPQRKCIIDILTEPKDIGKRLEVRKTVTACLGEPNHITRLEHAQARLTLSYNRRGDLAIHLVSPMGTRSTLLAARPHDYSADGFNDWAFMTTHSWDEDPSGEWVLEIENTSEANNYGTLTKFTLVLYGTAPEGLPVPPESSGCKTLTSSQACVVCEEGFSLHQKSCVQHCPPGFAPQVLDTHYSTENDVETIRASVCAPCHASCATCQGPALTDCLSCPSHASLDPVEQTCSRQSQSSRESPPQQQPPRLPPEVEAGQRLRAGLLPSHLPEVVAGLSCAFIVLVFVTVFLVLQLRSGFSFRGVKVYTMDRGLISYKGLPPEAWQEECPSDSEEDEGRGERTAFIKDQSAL

For CAMEECSQTLAGNASASA [HC1758], the “furin cleavage Z-score” value is, setting by setting: (7.5 min) 0.0304 (inactive); (15 min) 0.61 (inactive); (30 min) 0.799 (inactive).

Take CAVLNPSVAAAGNASASA [HC787]: the “furin cleavage Z-score” value was -0.311 (inactive) (7.5 min), -0.0498 (inactive) (15 min) and -0.157 (inactive) (30 min).

Consider CAQGTRFKRAAGNASASA [FS-847], for which the “furin cleavage Z-score” value runs as follows: (7.5 min) 11.1 (active); (15 min) 10.3 (active); (30 min) 8.39 (active).

Turning to CAPKGRPKRAAGNASASA [FS-1047], the “furin cleavage Z-score” value is 11.3 (active) (7.5 min), 13.3 (active) (15 min) and 9.54 (active) (30 min).

For the sequence CAILGGWVAAAGNASASA [HC1066], the “furin cleavage Z-score” value runs as follows: (7.5 min) -0.934 (inactive); (15 min) -0.574 (inactive); (30 min) -1.27 (inactive).

CAPLLLLLLAAGNASASA [HC558]: the “furin cleavage Z-score” value runs as follows: (7.5 min) -0.475 (inactive); (15 min) -2.1 (inactive); (30 min) 0.488 (inactive).

CAPLKRFKRAAGNASASA [FS-699]: the “furin cleavage Z-score” value was 12.2 (active) (7.5 min), 12 (active) (15 min) and 9.3 (active) (30 min).

As to CAQLGRPKRCAGNASASA [FS-1248], the “furin cleavage Z-score” value reads like this: (7.5 min) 8.77 (active); (15 min) 10.3 (active); (30 min) 8.22 (active).

Turning to CAREGNASRCAGNASASA [HC276], the “furin cleavage Z-score” value (7.5 min) was -0.0161 (inactive), the “furin cleavage Z-score” value (15 min) was -0.511 (inactive) and the “furin cleavage Z-score” value (30 min) is -0.0787 (inactive).

Take CAEVQCHRPSAGNASASA [HC2362]: the “furin cleavage Z-score” value by setting is: (7.5 min) 0.385 (inactive); (15 min) 1.46; (30 min) 0.778 (inactive).

Take CAWRVSAEEYAGNASASA [HC1202]: the “furin cleavage Z-score” value is, setting by setting: (7.5 min) -0.863 (inactive); (15 min) -1.63 (inactive); (30 min) -0.815 (inactive).

On to CAMEECSIHLAGNASASA [HC1724], for which the “furin cleavage Z-score” value is 0.188 (inactive) (7.5 min), 1.13 (15 min) and 0.153 (inactive) (30 min).

For the sequence CARTRRTSKPAGNASASA [FS-1937], the “furin cleavage Z-score” value (7.5 min) is 0.687 (inactive), the “furin cleavage Z-score” value (15 min) worked out at 3.02 and the “furin cleavage Z-score” value (30 min) is 2.44.

For the sequence CAVTNDCPNSAGNASASA [HC262], the “furin cleavage Z-score” value was -1.55 (inactive) (7.5 min), -2.42 (inactive) (15 min) and -2.48 (inactive) (30 min).

For CARTRRSINSAGNASASA [FS-2316], the “furin cleavage Z-score” value by setting is: (7.5 min) 7.8 (active); (15 min) 8.93 (active); (30 min) 7.57 (active).

Turning to CARTRRCVCVAGNASASA [FS-3213], the “furin cleavage Z-score” value is -0.371 (inactive) (7.5 min), -0.858 (inactive) (15 min) and -0.127 (inactive) (30 min).

Turning to CAASSRNIRSAGNASASA [FS-924], the “furin cleavage Z-score” value is, setting by setting: (7.5 min) 5.59 (active); (15 min) 8.19 (active); (30 min) 6.71 (active).

For CARTRRNIDAAGNASASA [FS-3111], the “furin cleavage Z-score” value (7.5 min) is 6.35 (active), the “furin cleavage Z-score” value (15 min) is 7.27 (active) and the “furin cleavage Z-score” value (30 min) is 4.76 (active).

Turning to CAVRSRSIRSAGNASASA [FS-1663], the “furin cleavage Z-score” value runs as follows: (7.5 min) 11.3 (active); (15 min) 11.8 (active); (30 min) 8.54 (active).

CAEVVTSTLVAGNASASA [HC2225]: the “furin cleavage Z-score” value (7.5 min) was -0.125 (inactive), the “furin cleavage Z-score” value (15 min) is 0.377 (inactive) and the “furin cleavage Z-score” value (30 min) was -0.731 (inactive).

As for CAEKVVCCSMAGNASASA [HC2134], the “furin cleavage Z-score” value reads like this: (7.5 min) -0.767 (inactive); (15 min) 0.357 (inactive); (30 min) -1.09 (inactive).

With CAMSIRSDRSAGNASASA [FS-1646], the “furin cleavage Z-score” value runs as follows: (7.5 min) 1.46; (15 min) 0.662 (inactive); (30 min) 1.58.

In the case of CALDRRSQRSAGNASASA [FS-910], the “furin cleavage Z-score” value is, setting by setting: (7.5 min) 2.25; (15 min) 3.02; (30 min) 4.23 (active).

Turning to CAVHFRSIRSAGNASASA [FS-308], the “furin cleavage Z-score” value by setting is: (7.5 min) 8.08 (active); (15 min) 8.31 (active); (30 min) 5.71 (active).

Turning to CALSAFSLHSAGNASASA [HC1605], the “furin cleavage Z-score” value (7.5 min) was 0.383 (inactive), the “furin cleavage Z-score” value (15 min) was 0.938 (inactive) and the “furin cleavage Z-score” value (30 min) amounted to 1.75.

For the sequence CALSRRSISKAGNASASA [FS-2871], the “furin cleavage Z-score” value was 0.267 (inactive) (7.5 min), 1.81 (15 min) and -1.35 (inactive) (30 min).

As for CALSRRSIRSAGNASASA [FS-461], the “furin cleavage Z-score” value reads like this: (7.5 min) 10.4 (active); (15 min) 11.5 (active); (30 min) 9.32 (active).

As to CAMEECSDHLAGNASASA [HC1731], the “furin cleavage Z-score” value (7.5 min) is -0.133 (inactive), the “furin cleavage Z-score” value (15 min) is -1.7 (inactive) and the “furin cleavage Z-score” value (30 min) stood at 1.31.
